The list is not random: actives were taken first. Their share in the collection is about 3%.
A549 viability = Nrf2 qHTS screen for inhibitors: counterscreen for cytotoxicity | Potency, µM (doses to about 46 µM), without a hit: at the highest dose activity change, negative = cytotoxicity, usual class: inhibitors | 0.16% of 390,000 active | A549 ARE-Fluc cells, CellTiter-Fluor viability, 18-24 h; further: on the % scale 0 is the no-effect control and ±100 the full control effect
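Cytotoxicity counterscreen: CellTiter-Fluor fluorescence was measured in A549 ARE_Fluc cells after 18-24 h of compound exposure in a concentration series. The subsequent BugLite luminescent read reports ARE-luciferase activity.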
Nrf2 ARE act = qHTS of Nrf2 Activators | 0.31% of 410,000 active | AID 624171, 2012 | AREc32 ARE-luciferase reporter (MCF7-derived line), luminescence, 24 h | Potency, µM (titrated, usually from 46.1 µM), for inactives: at the highest dose activation, most hits filed as activators; further: % of control where 0% means no effect; nearly all actives have a fitted effect of over 65% in size
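For detection, Steady-Glo was added and plates sat 30 min at RT; before that, AREc32_Fluc cells grown overnight in OPTI-MEM/5% FBS had been treated with 23 nL compound for 24 hr at 37 deg C.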
GALK inh = qHTS Assay for Inhibitors of Human Galactokinase (GALK). P51570. Purified GALK, Kinase-Glo residual ATP luminescence. Potency, µM (doses to about 57.5 µM), for inactives: top-dose activity change, negative = inhibition, usual class: inhibitors. 0.007% of 270,000 active; further: on the % scale 0 is the no-effect control and ±100 the full control effect
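The enzyme phosphorylates galactose (100 uM) using ATP (35 uM); inhibition is detected as higher residual ATP, quantified by bioluminescence after 1 h reaction at room temperature, pH 8.0.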
rTrxR1 inhibitor = qHTS Assay for Inhibitors of Mammalian Selenoprotein Thioredoxin Reductase 1 (TrxR1): qHTS; Thioredoxin reductase 1, cytoplasmic (Rattus norvegicus), O89049; recombinant rTrxR1, NADPH fluorescence consumption, selenite substrate; Potency, µM (titrated, usually from 114 µM), for inactives: at the top dose activity change, negative = inhibition, actives largely listed as inhibitors; 1% of 390,000 active; AID 588453, 2011; further: on the % scale 0 is the no-effect control and ±100 the full control effect; nearly all actives have a fitted effect of over 65% in size
Target sequence (O89049 whole entry, looked up): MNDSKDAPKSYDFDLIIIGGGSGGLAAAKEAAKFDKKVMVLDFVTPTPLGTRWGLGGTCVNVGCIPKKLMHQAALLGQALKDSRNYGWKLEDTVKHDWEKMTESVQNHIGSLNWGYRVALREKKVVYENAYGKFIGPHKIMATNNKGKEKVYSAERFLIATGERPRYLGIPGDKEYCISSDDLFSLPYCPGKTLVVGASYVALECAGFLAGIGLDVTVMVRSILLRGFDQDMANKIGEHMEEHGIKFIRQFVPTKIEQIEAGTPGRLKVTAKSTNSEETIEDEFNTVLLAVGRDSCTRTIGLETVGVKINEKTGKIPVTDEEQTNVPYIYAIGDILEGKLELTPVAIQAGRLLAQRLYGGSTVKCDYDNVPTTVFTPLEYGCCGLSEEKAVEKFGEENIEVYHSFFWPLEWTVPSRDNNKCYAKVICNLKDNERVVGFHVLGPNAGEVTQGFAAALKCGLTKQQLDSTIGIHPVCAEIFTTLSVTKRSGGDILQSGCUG
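Rat TrxR1 (90 nM in the dispensed reagent) was pre-reduced with 400 uM NADPH for 5 min at room temperature, then incubated with compound for 15 min. After 400 uM selenite was added, NADPH fluorescence (Ex 340/Em 450 nm) was followed for 8 min.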
TrxR1 substrate = qHTS Assay for Substrates of Mammalian Selenoprotein Thioredoxin Reductase 1 (TrxR1): qHTS; Thioredoxin reductase 1, cytoplasmic (Rattus norvegicus), O89049; purified TrxR1 substrate turnover, NADPH consumption readout; Potency, µM (top dose mostly 114 µM), for the others: top-dose activity change, negative = substrate turnover; 0.01% of 390,000 active; AID 588456, 2011; further: on the % scale 0 is the no-effect control and ±100 the full control effect; nearly all actives have a fitted effect of over 50% in size
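Rat TrxR1, dispensed at 90 nM, was prereduced with 400 uM NADPH (final) for 5 min at ~22 deg C, then incubated with compound 15 min before 400 uM selenite. A first-read NADPH fluorescence drop versus no-compound background flagged substrates.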
Nrf2 inh = Nrf2 qHTS screen for inhibitors; AID 504444, 2011; A549 ARE-Fluc reporter, luciferase luminescence, 18-24 h; 2.1% of 360,000 active; Potency, µM (series often up to 46 µM), for inactives: at the top dose activity change, negative = inhibition, most hits filed as inhibitors; further: on the % scale 0 is the no-effect control and ±100 the full control effect; nearly all actives have a fitted effect of over 60% in size
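Quantitative HTS in A549 cells stably bearing an antioxidant response element-firefly luciferase construct. Inhibition of Nrf2-driven transcription was scored by luminescence after 18-24 h of compound exposure at 37 °C.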
* marks the source's active call; other numbers are inactive results; i = inactive; u = inconclusive; x = not tested or not shown; [ ] = remark or other dose. The call rests on the fitted dose curve; in most records, active means well fitted curve in the direction sought with a large enough effect; inconclusive means small, poorly fitted or top-dose-only effect, or another doubt; inactive means no such curve, though single readings can be large; an effect the other way counts as inactive or inconclusive. Potency means the concentration at half of the fitted maximal effect.

SMILES	A549 viability	Nrf2 ARE act	GALK inh	rTrxR1 inhibitor	TrxR1 substrate	Nrf2 inh
CC1CCN(Cc2c(C(=O)N/N=C/c3ccc(OC(C)C)cc3)nnn2-c2nonc2N)CC1	u	4%	0%	-5%[57.1 µM]	-10%[57.1 µM]	23µM*
CNC(=S)N1CCN(c2nc(-c3ccc(Cl)cc3)cs2)CC1	-13%	0%	-1%	41%	9%	18µM*
Cc1[nH]c2ccccc2c1/C=C/c1ccnc2ccccc12	x	x	x	-19%	-1%	x
CCOCCCNC(=O)c1cc(Sc2cccc(Cl)c2)nc2ccccc12	-2%	4%	x	6%[57.1 µM]	-3%[57.1 µM]	x
CCOC(=O)c1c(SCCN2CCCC2)n(-c2ccccc2)c(=S)n(-c2ccccc2)c1=O	14%	11%	x	32µM*	4%	u
O=C(NC(=S)Nc1cccc2cccnc12)c1cccs1	-3%	8.9µM*	1%	6%	1%	6%
Cc1cc(C)cc(NC(=O)c2ccc(CN3CCc4ccccc4C3)cc2)c1	-29%	4%	-4%	17%[57.1 µM]	9%[57.1 µM]	15µM*
Cc1nnc(SCC2=C(C(=O)O)N3C(=O)C(NC(=O)COc4ccc(F)cc4)C3SC2)s1 (centres undefined)	-4%	5%	x	4µM*	-4%	11%
COc1cccc(Nc2nc3ccc(C)cc3nc2-n2nc(C)cc2C)c1	0%	0%	x	7%	4%	16%
O=C(CCCN1C(=O)/C(=C\c2cccc(Br)c2)SC1=S)Nc1cccnc1	u	10µM*	2%	2%[57.1 µM]	3%[57.1 µM]	u
Cc1cccc(Cn2c(=O)n(CC3CCC(C(=O)N4CCC(C)CC4)CC3)c(=O)c3sccc32)c1 (centres undefined)	2%	-1%	x	18%[57.1 µM]	1%[57.1 µM]	-27%
OC[C@H]1O[C@@H](n2cnc3c(NCc4ccco4)ncnc32)[C@H](O)[C@@H]1O	u	u	x	-21%	-3%	8.2µM*
Clc1ccc(CSc2nnc(Cn3cnc4ccccc43)o2)cc1	-14%	-1%	0%	11%[57.1 µM]	13%[57.1 µM]	8.2µM*
COCCn1c(C)c(C)c(S(=O)(=O)c2ccccc2)c1N	-2%	0%	6%	20µM*	4%	-1%
CN1CCc2sc(NC(=O)Cc3ccccc3)c(C(=O)Nc3ccc(Cl)cc3)c2C1	-3%	x	x	x	x	18%
Cc1ccc(S(=O)(=O)/N=C(/Nc2ccc3[nH]c(=O)[nH]c3c2)c2ccc(F)cc2)cc1	5%	0%	5%	11%	-5%	-13%
COC(=O)c1ccc(/C=C2/SC(=S)N(CCCC(=O)Nc3ccccn3)C2=O)cc1	-19%	0%	1%	-23%	-9%	26%
N#Cc1c(NC(=O)c2ccccc2Cl)n(Cc2ccccc2)c2nc3ccccc3nc12	u	5%	-8%	-6%	-10%	16µM*
CC(C)(O)C#Cc1ccc(C(=O)N2CCCC(CNS(=O)(=O)c3cccs3)C2)o1 (centres undefined)	5%	0%	-3%	13µM*	1%	-20%
O=C(NCc1ccccc1)c1nc(-c2ccc(Cl)cc2)n2c1CCCCC2	-20%	0%	x	19%	-7%	-114%
Cc1cc(=O)n(C(C)C(=O)N2CCCc3ccccc32)c2c1c(C)nn2-c1ccccc1 (centres undefined)	u	3%	x	3%[57.1 µM]	-7%[57.1 µM]	18µM*
Cc1ccc(C(=O)N(Cc2ccco2)c2ccccn2)cc1	-6%	4%	x	5%	3%	24%
CCOC(=O)c1ccc(N2C(=O)CC(Sc3nc(C)cc(C)n3)C2=O)cc1 (centres undefined)	-12%	0%	5%	13%	4%	5%
CN1CCN(C(=O)CCN2C(=O)/C(=C\c3ccccc3F)SC2=S)CC1	23µM*	17%	0%	12%	4%	u
COC(=O)c1c(-c2ccc(Cl)cc2)noc1N1CCN(c2ccc(C)cc2C)CC1	-1%	0%	x	30%[57.1 µM]	0%[57.1 µM]	x
COc1ccccc1OCc1ccc(C(=O)Nc2ccccc2)cc1	-4%	-1%	x	25%	10%	6%

Source: PubChem BioAssay
